# From PubChem BioAssay (NCATS)
# Records with an inconclusive call do not appear. Where a call stands in place of a potency, no number is given. A number with no mark means an inactive call. The source made the active and inactive calls. Calls come from the whole dose curve; as a rule, active = well fitted inhibition curve with a large enough effect; inconclusive = small, poorly fitted or top-dose-only effect; inactive = flat fitted curve, though single readings scatter.
# Tests used:
# [1] = molecular target: Glutathione peroxidase 1 (Homo sapiens) (UniProt P07203); experiment: Primary qHTS Assay for Inhibitors of Recombinant Selenoprotein Glutathione Peroxidase 1 (GPX1) (AID 1845191)
# Procedure, shortened: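 GPX1 10 nM, GR 100 nM, GSH 1 mM, NADPH 0.5 mM, CHP 0.5 mM (final). 30-min cpd preincubation, RT. Ex340/Em450 read t=0, t=15 min.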
# [2] = molecular target: Phospholipid hydroperoxide glutathione peroxidase GPX4 (Homo sapiens) (UniProt P36969); experiment: Primary qHTS Assay for Inhibitors of Recombinant Selenoprotein Glutathione Peroxidase 4 (GPX4) (AID 1845192); for activity change, negative = inhibition: series mostly up to about 50 µM
# Procedure, shortened: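 qHTS, GR-coupled: GPX4 200 nM + cpd 30 min RT → GSH 1 mM, NADPH 0.5 mM, GR 100 nM → CHP 0.5 mM start; fluor 340/450 at t0 and t15 min; no-enzyme wells as control.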
# Note: nearly all actives have a fitted effect of over 65% in size.
# Chain of Glutathione peroxidase 1 (Homo sapiens) (P07203 whole entry, looked up): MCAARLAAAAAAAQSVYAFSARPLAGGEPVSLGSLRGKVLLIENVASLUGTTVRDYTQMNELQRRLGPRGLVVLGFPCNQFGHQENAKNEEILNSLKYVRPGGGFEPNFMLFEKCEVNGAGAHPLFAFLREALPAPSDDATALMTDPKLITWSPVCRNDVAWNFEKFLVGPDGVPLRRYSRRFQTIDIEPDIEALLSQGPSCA
# Chain of Phospholipid hydroperoxide glutathione peroxidase GPX4 (Homo sapiens) (P36969 whole entry, looked up): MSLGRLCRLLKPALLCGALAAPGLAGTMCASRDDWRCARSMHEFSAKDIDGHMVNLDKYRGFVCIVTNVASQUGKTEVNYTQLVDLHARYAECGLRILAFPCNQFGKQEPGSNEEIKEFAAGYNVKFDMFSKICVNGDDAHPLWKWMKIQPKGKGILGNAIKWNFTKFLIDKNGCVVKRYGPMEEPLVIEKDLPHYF
compound,measurement,setting,value
NC(=O)N/N=C/c1ccc([N+](=O)[O-])o1,Potency,[1],inactive
same,Potency,[2],inactive
COc1ccccc1O,Potency,[1],inactive
same,Potency,[2],inactive
COc1ccc2cc1Oc1cc3c(cc1OC)CC[N+](C)(C)[C@H]3Cc1ccc(cc1)Oc1c(OC)c(OC)cc3c1[C@@H](C2)[N+](C)(C)CC3,Potency,[1],inactive
same,Potency,[2],inactive
Cn1cc[nH]c1=S,Potency,[1],inactive
same,Potency,[2],inactive
CCCCOC(=O)c1ccc(O)cc1,Potency,[1],inactive
same,Potency,[2],inactive
Cc1cc2c(cc1S(N)(=O)=O)S(=O)(=O)CCC2,Potency,[1],inactive
same,Potency,[2],inactive
NCCNCCNCCNCCN,outcome,[1],inactive [at 9.52 µM]
same,outcome,[2],inactive [at 9.73 µM]
Oc1cccc(O)c1,Potency,[1],inactive
same,Potency,[2],inactive
CC(C)NC[C@H](O)c1ccc(O)c(O)c1,Potency,[1],inactive
same,Potency,[2],inactive
CC1(C)[C@@H]2CC[C@@]1(C)C(=O)C2,Potency,[1],inactive
same,Potency,[2],inactive
O=C(O)Cc1sc(-c2ccccc2)nc1-c1ccc(Cl)cc1,Potency,[1],inactive
same,Potency,[2],inactive
C[C@]12C[C@H](O)[C@H]3[C@@H](CCC4=CC(=O)CC[C@@]43C)[C@@H]1CC[C@@H]2C(=O)CO,Potency,[1],inactive
same,Potency,[2],inactive
CC(O)COc1ccccc1 (stereo not given),Potency,[1],inactive
same,Potency,[2],inactive
N[C@@H](CSSC[C@H](N)C(=O)O)C(=O)O,"activity, negative = inhibition",[1],-7.33% [at 0.4 µM]
same,"activity change, negative = inhibition",[2],-7.83% [at 0.409 µM]
CC(COc1ccccc1)NC(C)C(O)c1ccc(O)cc1 (stereo not given),Potency,[1],inactive
same,Potency,[2],inactive
CN(C)CCOC(C)(c1ccccc1)c1ccccn1 (stereo not given),Potency,[1],inactive
same,Potency,[2],inactive
N[C@@H](CSCCCO)C(=O)O,Potency,[1],inactive
same,Potency,[2],inactive
CSc1ccc2c(c1)N(CCC1CCCCN1C)c1ccccc1S2 (stereo not given),Potency,[1],inactive
same,Potency,[2],inactive
CC(=O)CCC(=O)O,Potency,[1],inactive
same,Potency,[2],inactive
O=C1NS(=O)(=O)c2ccccc21,Potency,[1],inactive
same,Potency,[2],inactive
CCCn1cnc2c1c(=O)n(CCCCC(C)=O)c(=O)n2C,Potency,[1],inactive
same,Potency,[2],inactive
Nc1ccc(S(=O)(=O)NC(=O)c2ccccc2)cc1,Potency,[1],inactive
same,Potency,[2],inactive
CCn1cc(C(=O)O)c(=O)c2cnc(N3CCNCC3)nc21,Potency,[1],inactive
same,Potency,[2],inactive
CCCOC(=O)c1ccccc1,Potency,[1],inactive
same,Potency,[2],inactive
CNCCCC1c2ccccc2C=Cc2ccccc21,Potency,[1],inactive
same,Potency,[2],inactive
O=C(Oc1ccccc1C(=O)O)c1ccccc1O,Potency,[1],inactive
same,Potency,[2],inactive
CN1[C@@H]2CC[C@H]1CC(OC(=O)C(O)c1ccccc1)C2 (stereo not given in full),Potency,[1],inactive
same,Potency,[2],inactive
OCc1cc(C(O)CNCCCCCCOCCCCc2ccccc2)ccc1O (stereo not given),Potency,[1],inactive
same,Potency,[2],inactive
O=C1NC(=O)[C@@]2(CCOc3ccc(F)cc32)N1,Potency,[1],inactive
same,Potency,[2],inactive
CCCCN(CCCC)CCCOC(=O)c1ccc(N)cc1,Potency,[1],inactive
same,Potency,[2],inactive
CNCCC(Oc1ccc(C(F)(F)F)cc1)c1ccccc1 (stereo not given),Potency,[1],inactive
same,Potency,[2],inactive
CCCCCCCCCCCCOS(=O)(=O)O,Potency,[1],inactive
same,Potency,[2],inactive
Cc1cc(O)cc2c1O[C@](C)(CCC[C@H](C)CCC[C@H](C)CCCC(C)C)CC2,Potency,[1],inactive
same,Potency,[2],inactive
NS(=O)(=O)c1cc2c(cc1C(F)(F)F)NC(Cc1ccccc1)NS2(=O)=O (stereo not given),Potency,[1],inactive
same,Potency,[2],inactive
Nc1ccc(S(=O)(=O)Nc2ccc(Cl)nn2)cc1,Potency,[1],inactive
same,Potency,[2],inactive
CCC(=O)c1ccc(O)cc1,Potency,[1],inactive
same,Potency,[2],inactive
C[C@H]1O[C@H](O[C@H]2[C@H](O)[C@@H](O)[C@@H](O[C@H]3[C@H](O)[C@@H](O)[C@H](O)O[C@@H]3CO)O[C@@H]2CO)[C@H](O)[C@@H](O)[C@@H]1N[C@H]1C=C(CO)[C@@H](O)[C@H](O)[C@H]1O,Potency,[1],inactive
same,Potency,[2],inactive
CC(=O)c1ccc2c(c1)N(CCCN(C)C)c1ccccc1S2,Potency,[1],inactive
same,Potency,[2],inactive
CN(N=O)C(=O)N[C@@H]1[C@@H](O)[C@H](O)[C@@H](CO)O[C@@H]1O,Potency,[1],inactive
same,Potency,[2],inactive
CCCCC(CC)COC(=O)c1ccccc1O (stereo not given),Potency,[1],inactive
same,Potency,[2],inactive
CC(C)(C)c1onc(OCP(=O)(O)O)c1CC(N)C(=O)O (stereo not given),Potency,[1],inactive
same,Potency,[2],inactive
O=C1c2c(O)cccc2Cc2cccc(O)c21,Potency,[1],inactive
same,Potency,[2],inactive
CN(C)CCC=C1c2ccccc2CCc2ccccc21,Potency,[1],inactive
same,Potency,[2],inactive
O=C1N=C(O)CN1/N=C/c1ccc(-c2ccc([N+](=O)[O-])cc2)o1,Potency,[1],inactive
same,Potency,[2],inactive
Nc1cc(=O)[nH]c(N)n1,Potency,[1],inactive
same,Potency,[2],inactive
NC1[C@H]2CN(c3nc4c(cc3F)c(=O)c(C(=O)O)cn4-c3ccc(F)cc3F)C[C@@H]12 (stereo not given in full),Potency,[1],inactive
same,Potency,[2],inactive
Cc1c(O)cccc1C(=O)N[C@@H](CSc1ccccc1)[C@H](O)CN1C[C@H]2CCCC[C@H]2C[C@H]1C(=O)NC(C)(C)C,Potency,[1],inactive
same,Potency,[2],inactive
O=C(O)[C@H](O)c1ccccc1,Potency,[1],inactive
same,Potency,[2],inactive
CC1=C(CC(=O)O)c2cc(F)ccc2/C1=C\c1ccc(S(C)=O)cc1 (stereo not given),Potency,[1],inactive
same,Potency,[2],inactive
N=c1c[n+](N2CCOCC2)[n-]o1,Potency,[1],inactive
same,Potency,[2],inactive
CN1CCCCC1CCN1c2ccccc2Sc2ccc(S(C)=O)cc21 (stereo not given),Potency,[1],inactive
same,Potency,[2],inactive
CCN(CC)CCNC(C(=O)OCCC(C)C)c1ccccc1 (stereo not given),Potency,[1],inactive
same,Potency,[2],inactive
O=C(O)CC(O)C(=O)O (stereo not given),Potency,[1],inactive
same,Potency,[2],inactive
C/C(=C(\CCOP(=O)(O)O)SC(=O)c1ccccc1)N(C=O)Cc1cnc(C)nc1N,outcome,[1],inactive [at 4.49 µM]
same,outcome,[2],inactive [at 4.52 µM]
Oc1ccc(C(O)CNCCCCCCNCC(O)c2ccc(O)c(O)c2)cc1O (stereo not given),Potency,[1],inactive
same,Potency,[2],inactive
